From PubChem BioAssay (EPA / NIEHS)
Calls of active or inactive are those of the source. Rule for the calls: active = hit-call score of the fitted dose curve at least 0.9, where 1 is the maximum; inactive = score below 0.9.

Legend:
[1] = read-out: Transforming growth factor beta 1 (TGFb1), TGFB1 (gene 7040); experiment: BSK_KF3CT_TGFb1: BioMAP Diversity Plus: KF3CT Assay for Transforming growth factor beta 1 (TGFb1) Biomarker Activity (AID 2283072); conditions: primary human keratinocytes with fibroblasts; actives raise or lower the signal
Procedure, shortened: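 KF3CT co-culture (keratinocytes + fibroblasts), 24 h exposure → TGF-b1 ELISA → bidirectional fit, DMSO = baseline. Parallel SRB total-protein staining (0.1% SRB, 10% TCA fixation, 560 nm) for cytotoxicity.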

[2] = read-out: C-C motif chemokine 2 (Homo sapiens) (UniProt P13500); experiment: BSK_KF3CT_MCP1: BioMAP Diversity Plus: KF3CT Assay for Monocyte Chemoattractant Protein 1 (MCP1/CCL2) Biomarker Activity (AID 2283073); conditions: primary human keratinocytes with fibroblasts; actives raise or lower the signal
Procedure, shortened: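 ELISA read-out of MCP-1, 24 h post-dose, in primary human skin keratinocytes co-cultured with fibroblasts. Parallel SRB staining monitors cytotoxicity; changes fitted both directions relative to DMSO.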

[3] = read-out: Matrix Metallopeptidase 9 (MMP9), MMP9 (gene 4318); experiment: BSK_KF3CT_MMP9: BioMAP Diversity Plus: KF3CT Assay for Matrix Metallopeptidase 9 (MMP9) Biomarker Activity (AID 2283074); conditions: primary human keratinocytes with fibroblasts; actives raise or lower the signal;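 for AC50: MMP9 protein level quantified by ELISA in the co-culture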
Procedure, shortened: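 Values come from bidirectional fitting relative to DMSO of MMP-9 levels, which were measured by ELISA. Measurements were taken 24 h after chemical dosing of a keratinocyte and foreskin fibroblast co-culture.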

[4] = read-out: urokinase plasminogen activator (uPA), PLAU (gene 5328); experiment: BSK_KF3CT_uPA: BioMAP Diversity Plus: KF3CT Assay for urokinase plasminogen activator (uPA) Biomarker Activity (AID 2283075); conditions: primary human keratinocytes with fibroblasts; actives raise or lower the signal
Procedure, shortened: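 Values derive from bidirectional fitting against DMSO controls. Keratinocyte/foreskin fibroblast co-cultures received chemical; 24 h later uPA was detected by ELISA, with SRB total-protein staining in parallel wells for overt cytotoxicity.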

CD40, CD40 (gene 958) [5] = experiment: BSK_LPS_CD40: BioMAP Diversity Plus: LPS Assay for CD40 Biomarker Activity (AID 2283076); conditions: primary human HUVEC with PBMC; actives raise or lower the signal
Procedure, shortened: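 In the LPS system of human endothelial cells with peripheral blood mononuclear cells, CD40 levels were read by ELISA 24 h post-treatment. Signal changes in either direction were fitted against the DMSO baseline, with parallel SRB protein staining.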

[6] = read-out: E-selectin (Homo sapiens) (UniProt P16581); experiment: BSK_LPS_Eselectin: BioMAP Diversity Plus: LPS Assay for Eselectin Biomarker Activity (AID 2283077); conditions: primary human HUVEC with PBMC; actives raise or lower the signal
Procedure, shortened: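 E-selectin ELISA on LPS-stimulated endothelial cell/PBMC co-cultures, read 24 h post-treatment; gains and losses fitted against DMSO. Parallel SRB staining (0.1% SRB after 10% TCA fixation, 560 nm) flags overt cytotoxicity.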

[7] = read-out: Interleukin-8 (IL8), CXCL8 (gene 3576); experiment: BSK_LPS_IL8: BioMAP Diversity Plus: LPS Assay for Interleukin-8 (IL8) Biomarker Activity (AID 2283078); conditions: primary human HUVEC with PBMC; actives raise or lower the signal
Procedure, shortened: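 ELISA read-out of IL-8 after 24 h chemical treatment of LPS-activated endothelial/PBMC human primary co-cultures. Changes either up or down relative to DMSO; overt cytotoxicity checked by sulforhodamine B staining in parallel wells.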

[8] = read-out: Interleukin-1 alpha (IL1a), IL1A (gene 3552); experiment: BSK_LPS_IL1a: BioMAP Diversity Plus: LPS Assay for Interleukin-1 alpha (IL1a) Biomarker Activity (AID 2283080); conditions: primary human HUVEC with PBMC; actives raise or lower the signal
Procedure, shortened: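 Readout is IL-1a level by ELISA, 24 h post-dose, fitted as gain or loss relative to DMSO. System: LPS-activated human primary co-culture of vascular endothelium and peripheral blood mononuclear cells, with parallel SRB total-protein cytotoxicity.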

[9] = read-out: Monocyte Chemoattractant Protein-1 (MCP1), CCL2 (gene 6347); experiment: BSK_LPS_MCP1: BioMAP Diversity Plus: LPS Assay for Monocyte Chemoattractant Protein-1 (MCP1) Biomarker Activity (AID 2283081); conditions: primary human HUVEC with PBMC; actives raise or lower the signal
Procedure, shortened: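 Secreted MCP-1 read by ELISA at 24 h post-dosing in an LPS-activated co-culture of endothelial cells with peripheral blood mononuclear cells. Fits run in both directions, DMSO as baseline; parallel SRB staining tracks overt cytotoxicity.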

[10] = BSK_LPS_PGE2: BioMAP Diversity Plus: LPS Assay for Prostaglandin E2 (PGE2) Biomarker Activity (AID 2283082); conditions: primary human HUVEC with PBMC; actives raise or lower the signal
Procedure, shortened: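 Compounds were added to the LPS co-culture of endothelium and PBMC, and PGE2 was measured by ELISA after 24 h. Responses in either direction were fitted with DMSO as baseline.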

[11] = read-out: Macrophage colony-stimulating factor (MCSF), CSF1 (gene 1435); experiment: BSK_LPS_MCSF: BioMAP Diversity Plus: LPS Assay for Macrophage colony-stimulating factor (MCSF) Biomarker Activity (AID 2283083); conditions: primary human HUVEC with PBMC; actives raise or lower the signal
Procedure, shortened: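 Bidirectional fitting against DMSO was applied to M-CSF levels read by ELISA at 24 h post-dose. The system pairs human umbilical vein endothelium with peripheral blood mononuclear cells; parallel SRB staining tracked cytotoxicity.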

[12] = read-out: Tissue Factor, F3 (gene 2152); experiment: BSK_LPS_TissueFactor: BioMAP Diversity Plus: LPS Assay for Tissue Factor Biomarker Activity (AID 2283084); conditions: primary human HUVEC with PBMC; actives raise or lower the signal
Procedure, shortened: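 Compound was added to an endothelial cell/PBMC co-culture, and after 24 h tissue factor (CD142) was read by ELISA. Gain or loss of signal was fitted against a DMSO baseline, and parallel SRB staining (560 nm) tracked overt cytotoxicity.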

[13] = read-out: Tumor necrosis factor (Homo sapiens) (UniProt P01375); experiment: BSK_LPS_TNFa: BioMAP Diversity Plus: LPS Assay for Tumour Necrosis Factor alpha (TNFa) Biomarker Activity (AID 2283085); conditions: primary human HUVEC with PBMC; actives raise or lower the signal;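 for AC50: TNFa protein level quantified by ELISA in the co-culture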
Procedure, shortened: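 Cells (umbilical vein endothelium plus peripheral blood mononuclear cells) were dosed with chemical, incubated 24 h, then TNFa was quantified by ELISA; values derive from bidirectional fitting with DMSO as baseline.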

[14] = read-out: Vascular cell adhesion molecule 1 (VCAM1), VCAM1 (gene 7412); experiment: BSK_LPS_VCAM1: BioMAP Diversity Plus: LPS Assay for Vascular cell adhesion molecule 1 (VCAM1) Biomarker Activity (AID 2283086); conditions: primary human HUVEC with PBMC; actives raise or lower the signal
Procedure, shortened: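 Cells are dosed in an LPS-stimulated endothelial/mononuclear co-culture and, after 24 h, VCAM-1 is quantified by ELISA. Activity in either direction is fitted relative to the DMSO negative control.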

CD38, CD38 (gene 952) = experiment: BSK_SAg_CD38: BioMAP Diversity Plus: SAg Assay for CD38 Biomarker Activity (AID 2283087); conditions: primary human HUVEC with PBMC; actives raise or lower the signal
Procedure, shortened: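 CD38 quantified by ELISA (fluorescence) in a superantigen-activated endothelial cell–PBMC co-culture at 24 h post-dose. Activity fitted in both directions relative to DMSO; parallel SRB and Alamar Blue cytotoxicity read-outs.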

CD40, CD40 (gene 958) [15] = experiment: BSK_SAg_CD40: BioMAP Diversity Plus: SAg Assay for CD40 Biomarker Activity (AID 2283088); conditions: primary human HUVEC with PBMC; actives raise or lower the signal
Procedure, shortened: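 CD40 is measured by fluorescence ELISA in an endothelial/PBMC primary human co-culture at 24 h post-dose. Fitting is bidirectional, DMSO baseline. Parallel SRB staining (560 nm) flags cytotoxicity.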

CD69, CD69 (gene 969) = experiment: BSK_SAg_CD69: BioMAP Diversity Plus: SAg Assay for CD69 Biomarker Activity (AID 2283089); conditions: primary human HUVEC with PBMC; actives raise or lower the signal
Procedure, shortened: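 ELISA, fluorescence read-out: CD69 on human umbilical vein endothelial cell + PBMC co-culture, 24 h post-dosing. Gain or loss of signal fitted bidirectionally against DMSO baseline.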

[16] = read-out: Monocyte Chemoattractant Protein-1 (MCP1), CCL2 (gene 6347); experiment: BSK_SAg_MCP1: BioMAP Diversity Plus: SAg Assay for Monocyte Chemoattractant Protein-1 (MCP1) Biomarker Activity (AID 2283090); conditions: primary human HUVEC with PBMC; actives raise or lower the signal
Procedure, shortened: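 Values derive from bidirectional fitting of ELISA-measured MCP1 against DMSO controls. Readings were taken 24 h after dosing human vascular endothelial cells co-cultured with peripheral blood mononuclear cells under superantigen stimulation.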

[17] = read-out: E-selectin (Homo sapiens) (UniProt P16581); experiment: BSK_SAg_Eselectin: BioMAP Diversity Plus: SAg Assay for Eselectin Biomarker Activity (AID 2283091); conditions: primary human HUVEC with PBMC; actives raise or lower the signal
Procedure, shortened: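 Cell-surface E-selectin is read by ELISA at 24 h in the SAg co-culture of HUVEC and PBMC. Curves are fitted in both directions relative to DMSO. Parallel SRB total-protein staining tracks overt toxicity.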

[18] = BSK_LPS_SRB: Viability Assessment in the BioMAP Diversity Plus: LPS Assay (AID 2283079); conditions: primary human HUVEC with PBMC;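 note: total protein by sulforhodamine B absorbance as a cytotoxicity measure; measured one day after compound addition; fitted in both directions against DMSO so loss or gain of signal counts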
Procedure, shortened: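 SRB viability endpoint: cells fixed with 10% TCA, stained with 0.1% SRB, read at 560 nm, 24 h post-dose. HUVEC/PBMC co-culture; signal change in either direction scored relative to DMSO.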

E-selectin (Homo sapiens), sequence (P16581 whole entry, looked up): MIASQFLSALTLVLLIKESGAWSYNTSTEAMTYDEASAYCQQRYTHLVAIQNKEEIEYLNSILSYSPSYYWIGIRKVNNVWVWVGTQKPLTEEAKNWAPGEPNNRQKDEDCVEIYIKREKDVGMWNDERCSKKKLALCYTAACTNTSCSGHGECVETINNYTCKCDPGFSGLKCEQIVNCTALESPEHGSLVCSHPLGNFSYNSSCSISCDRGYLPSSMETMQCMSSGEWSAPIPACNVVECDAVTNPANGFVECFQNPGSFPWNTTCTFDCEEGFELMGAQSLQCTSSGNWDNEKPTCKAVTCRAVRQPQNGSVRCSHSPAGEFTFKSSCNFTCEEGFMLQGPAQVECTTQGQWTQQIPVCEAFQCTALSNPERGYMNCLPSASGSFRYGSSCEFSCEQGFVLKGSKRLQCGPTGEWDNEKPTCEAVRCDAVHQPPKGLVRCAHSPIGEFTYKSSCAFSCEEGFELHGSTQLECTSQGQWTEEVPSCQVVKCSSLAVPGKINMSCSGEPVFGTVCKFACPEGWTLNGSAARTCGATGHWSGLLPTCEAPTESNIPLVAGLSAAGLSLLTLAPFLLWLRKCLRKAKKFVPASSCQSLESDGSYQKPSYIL
Tumor necrosis factor (Homo sapiens), sequence (P01375 whole entry, looked up): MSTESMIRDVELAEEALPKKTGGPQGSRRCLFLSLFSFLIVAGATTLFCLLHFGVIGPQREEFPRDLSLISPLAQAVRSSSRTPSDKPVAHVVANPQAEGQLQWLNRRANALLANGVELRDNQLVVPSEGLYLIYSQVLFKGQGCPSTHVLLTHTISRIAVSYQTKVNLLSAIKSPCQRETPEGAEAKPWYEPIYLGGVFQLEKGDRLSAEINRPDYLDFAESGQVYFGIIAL

CCCCOC(=O)C(C)Oc1ccc(Oc2ccc(C(F)(F)F)cn2)cc1 (configuration not stated)
outcome [1]: inactive
outcome [2]: inactive
outcome [3]: inactive
outcome [4]: inactive
outcome (CD40, CD40 (gene 958) [5]): inactive
outcome [6]: inactive
outcome [7]: inactive
outcome [8]: inactive
outcome [9]: inactive
outcome [10]: inactive
outcome [11]: inactive
outcome [12]: inactive
outcome [13]: inactive
outcome [14]: inactive
outcome (CD38, CD38 (gene 952)): inactive
outcome (CD40, CD40 (gene 958) [15]): inactive
outcome (CD69, CD69 (gene 969)): inactive
outcome [16]: inactive
outcome [17]: inactive

S=C([S-])NCCNC(=S)[S-].[Mn+2]
outcome [1]: inactive
outcome [2]: inactive
AC50 [3]: 36.6 µM (active)
outcome [4]: inactive
outcome (CD40, CD40 (gene 958) [5]): inactive
AC50 [6]: 7.58 µM (active)
outcome [7]: inactive
outcome [18]: inactive
outcome [9]: inactive
outcome [10]: inactive
AC50 [11]: 13.2 µM (active)
outcome [12]: inactive
AC50 [13]: 20 µM (active)
AC50 [14]: 14.7 µM (active)
AC50 (CD38, CD38 (gene 952)): 14.6 µM (active)
outcome (CD40, CD40 (gene 958) [15]): inactive
outcome (CD69, CD69 (gene 969)): inactive
AC50 [16]: 30.3 µM (active)
